# Only some compounds are listed: those with a hit (about 0.8% of all), similar ones and a draw of the others.
# Tb PGK inh = blocks T. brucei phosphoglycerate kinase; P07378; PGK/GAPDH coupled, Kinase-Glo luminescence, 60 min; Potency, µM (top dose mostly 57.5 µM), for inactives: at the highest dose activity change, negative = inhibition, actives largely listed as inhibitors; hit rate 0.043% among 380,000; AID 602233; further: potency means the concentration at half of the fitted maximal effect; nearly all actives have a fitted effect of over 60% in size
#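 Luminescent ATP detection (Kinase-Glo Plus) follows a 60-minute room-temperature incubation, with wells lacking PGK as controls. Buffer: 100 mM TEA (pH 7.6), 5 mM MgCl2, 0.01% Tween-20. Coupling enzyme GAPDH (100 nM final) supplies unstable 1,3-BPG in-well.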
# Tb PFK inh = T. brucei PFK enzyme inhibition | T. brucei PFK, ADP-Glo luminescence | Potency, µM (highest dose often 57.5 µM), inactives show top-dose activity, negative = inhibition, hits mostly inhibitors | hit rate 0.17% among 330,000 | AID 485367;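 further: potency means the concentration at half of the fitted maximal effect; 0% = uninhibited 1x PFK enzyme wells and -100% = no-enzyme wells; nearly all actives have a fitted effect of over 60% in size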
# Target sequence (O15648 whole entry, looked up): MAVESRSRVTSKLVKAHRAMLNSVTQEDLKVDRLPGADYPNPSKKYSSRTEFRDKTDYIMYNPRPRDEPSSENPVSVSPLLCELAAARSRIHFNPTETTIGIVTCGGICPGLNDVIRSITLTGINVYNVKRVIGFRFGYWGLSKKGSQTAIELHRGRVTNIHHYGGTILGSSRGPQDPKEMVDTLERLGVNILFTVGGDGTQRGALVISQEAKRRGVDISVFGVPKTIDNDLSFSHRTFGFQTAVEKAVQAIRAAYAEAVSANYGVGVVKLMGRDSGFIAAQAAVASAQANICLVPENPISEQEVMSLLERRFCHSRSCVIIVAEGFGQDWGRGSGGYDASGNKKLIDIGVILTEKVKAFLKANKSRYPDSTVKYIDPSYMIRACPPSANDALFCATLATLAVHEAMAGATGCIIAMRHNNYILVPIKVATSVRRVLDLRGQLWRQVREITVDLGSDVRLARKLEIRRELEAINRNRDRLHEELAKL
#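 In TEA buffer at pH 8.0 with 5 mM MgCl2, enzyme (1.25 nM) converted F6P (0.5 mM) and ATP (0.1 mM) for 45 min at room temperature. ADP product was read by luciferase luminescence.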
# PI4K2A inh = blocks human PI4K2A kinase activity; Q9BTU6; purified PI4K2A, ADP-Glo luminescence, 1 h; hits give low values; activity change, negative = inhibition, % at 76.9 µM; hit rate 0.13% among 420,000; AID 1346378; in the data active means activity change below about -50%; inconclusive means mostly about -30% to -49%;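 further: -100% = wells without enzyme as full effect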
#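 PI4K2A activity was measured by ADP-Glo luminescence: enzyme (4 ug/mL stock) and phosphatidylinositol (1.2 mM stock) in Tris pH 7.5/MgCl2/EGTA/Triton X-100 buffer were reacted with ATP (300 microM stock) for one hour at ambient temperature.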
# FEN1 inh = inhibitors of human flap endonuclease 1. P39748. Recombinant FEN1 flap cleavage, fluorescence, 15 min. Potency, µM (top dose mostly 114 µM), inactives show at the highest dose activity change, negative = inhibition, hits mostly inhibitors. hit rate 0.35% among 390,000; further: potency means the concentration at half of the fitted maximal effect; nearly all actives have a fitted effect of over 65% in size
#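 Compounds are tested as a concentration series against 10 nM FEN1; after a 15 min room-temperature preincubation, 50 nM substrate starts cleavage, with plate reads at 0 and 15 min. Normalized responses are fitted by a Hill equation.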
# TDP1 inh = inhibitors of human tyrosyl-DNA phosphodiesterase TDP1. Q9NUW8. recombinant TDP1, AlphaScreen DNA substrate cleavage. Potency, µM (top dose mostly 130 µM), without a hit: top-dose activity change, negative = inhibition, hits mostly inhibitors. hit rate 0.28% among 350,000. AID 485290; further: potency means the concentration at half of the fitted maximal effect; nearly all actives have a fitted effect of over 40% in size
#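 Tdp1 1 nM final; 15 min RT w/ cpd; substrate 15 nM, 5 min; beads 10 ug/ml, 10 min; AlphaScreen read. Neg ctrl: no enzyme.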
# APEX1 inh = blocks human APE1 abasic DNA cleavage; AID 2517; P27695; recombinant APE1, TAMRA/BHQ-2 abasic DNA cleavage fluorescence; Potency, µM (titrated, usually from 65.8 µM), inactives show at the highest dose activity change, negative = inhibition, most hits filed as inhibitors; hit rate 0.35% among 350,000;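 further: potency means the concentration at half of the fitted maximal effect; plate controls were vehicle for no effect and reference inhibitor for full effect; nearly all actives have a fitted effect of over 55% in size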
#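 Substrate: short duplex with […] THF abasic site, 5'-TAMRA and 3'-BHQ-2, 50 nM final. APE1 at 0.75 nM, preincubated 15 min RT with compound. Fluorescence increase from first to third read measured activity.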
# * = called active by the depositor; i = inactive; ? = inconclusive; . = no result shown; ! = repeats disagree; [ ] = remark or other dose. Unless noted, the call rests on the fitted dose curve; in most records, active means well fitted curve in the direction sought with a large enough effect; inconclusive means small, poorly fitted or top-dose-only effect, or another doubt; inactive means no such curve, though single readings can be large; an effect the other way counts as inactive or inconclusive. Unless noted, on the % scale 0 is the no-effect control and ±100 the full control effect.
SMILES,Tb PGK inh,Tb PFK inh,PI4K2A inh,FEN1 inh,TDP1 inh,APEX1 inh
COc1cc(F)c(S(=O)(=O)N2CCN(S(=O)(=O)c3cccc(N)c3)CC2)c(F)c1,.,.,.,.,1%,.
Cc1nc2ccc(-c3nc4ccc(N)cc4[nH]3)cc2[nH]1,-4%,?,-17,35µM*,-1%,?
CN1CC(O)C2=CC(=O)C(=O)C=C21 (configuration not stated),.,.,.,.,?,0.4µM*
COc1ccc(OC)c(N/C(C)=C/C(=O)c2ccccc2)c1,-5%,4%,-12,-11%,6%,-1%
C[C@@H]1CC[C@@H]2C(=O)N3[C@@H](CC[C@@H](C)[C@@H]3c3ccc(-c4ccco4)cc3)C(=O)N2[C@H]1c1ccc(-c2ccco2)cc1,.,.,.,.,?,-2%[12.4 µM]
CN1CCc2nc3sc(C(=O)Nc4cccc(C#N)c4)c(N)c3cc2C1,.,.,3,40µM*,-7%,.
CCOC(=O)C1CCCN(c2nc3ccccc3nc2C(C#N)C(=O)OCCOC)C1 (configuration not stated),-2%,-12%,2,-12%,3%,16%
O=[N+]([O-])c1ccc(O/N=[N+](\[O-])N2CCCC2)c([N+](=O)[O-])c1,.,.,.,1%,.,.
O=C(Nc1ccc(-n2nncc2-c2ccco2)cc1)c1cc2ccccc2oc1=O,4%,0%,?,-22%,40µM*,?
CCOC(=O)Cc1csc(SCC(=O)Nc2nccs2)n1,i,3%,-4,-5%,0%[0.505 µM],7%
Cc1nc2ccc(NC(=O)N3CCOCC3)cc2nc1C,i,1%,-8,-2%,-8%,-6%
O=C1[C@H](Cc2ccccc2)NC/C=C\C[C@@H](c2ccc(Cl)cc2)N1Cc1ccccc1,.,.,.,-7%,.,.
O=C(C[C@@H]1C/C=C\C[C@H](NC(=O)OCC2c3ccccc3-c3ccccc32)C(=O)OC[C@H]2CCCN2C1=O)NCCO,-1%,-18%,6,-1%,-5%,11µM*
CCS(=O)(=O)C1=NN2C(=N)/C(=C\c3ccc(SCc4ccco4)o3)C(=O)N=C2S1,?,?,-18,45µM*,-6%,?
CC(=O)c1ccc(NC(=O)CSc2nnc(-c3ccco3)c(-c3ccco3)n2)cc1,-22%,-12%,?,32µM*,-3%,16%
CCOc1ccc2nc(NC(=O)c3ccoc3C)sc2c1,?,-24%,-83*,-7%,6%,-8%
Cc1noc(C)c1S(=O)(=O)N(C)C[C@H]1Oc2c(cccc2N(C)C)C(=O)N([C@H](C)CO)C[C@@H]1C,6%,-2%,1,8%,100µM*,9%
CCC(=O)O[C@]1(C(=O)COC)[C@@H](C)C[C@H]2[C@@H]3CCC4=CC(=O)C=C[C@]4(C)C3(F)[C@@H](O)C[C@@]21C (some centres not stated),.,.,0,.,.,.
O=C1C2C3C=CC(C3)C2C(=O)N1c1ccncc1 (configuration not stated),3%,5%,-1,6%,-1%,-3%
CCCCCCCC(=O)[O-].CCCCCCCC(=O)[O-].[Zn+2],.,.,-10,.,.,.
O=C1CCCC2=C1C1(CCCC1)N=C(Nc1nc3cc4ccccc4cc3o1)N2,.,.,.,.,2%,.
CC(=O)OCCn1c2nc(=O)[nH]c(=O)c-2nc2cc(C)c(C)cc21,-8%,-2%,-14,8%,3.5µM*,5%
O=C(CCCCCNC(=O)c1ccccc1Br)N=Nc1c(O)[nH]c2ccccc12,-3%,?,5,-14%,?,25µM*
CN(C)c1ccc2c(-c3ccccc3)c3ccc(=[N+](C)C)cc-3oc2c1,.,.,.,.,21%,28µM*
C=C1C=C(C(F)F)n2ncc(C(=O)NCCc3ccc(OC)c(OC)c3)c2N1,.,.,.,.,.,23%
SMILES,Tb PGK inh,Tb PFK inh,PI4K2A inh,FEN1 inh,TDP1 inh,APEX1 inh
Cc1ccc2[nH]c(O)c(N=NC(=O)c3ccc(NS(=O)(=O)c4cccs4)cc3)c2c1,-4%,8%,-4,?,.,-1%
Nc1c(/C=C2/C=CC(=O)C(O)=C2)c(=O)nc2sc(CC(=O)N3CCOCC3)nn12,?,.,-7,25µM*,.,.
Cc1[nH]c2ccc(C(=O)O)cc2c1C,.,-4%,-1,9%,1%,?
O=C(Nc1cc(C(F)(F)F)ccc1Cl)[C@H](O)CCc1ccccc1,.,.,.,.,-7%,.
C[C@@H]1Cc2c(O)c(O)cc(O)c2C(=O)O1,-19%,-1%,-8,56µM*,.,?
CC(=O)O[C@@H]1CC2C3CCc4cc(OC(=O)c5ccccc5)ccc4C3CCC2(C)[C@H]1OC(C)=O (some centres not stated),.,.,3,.,.,.
CCCCC(=O)N(Cc1ccc(-c2ccccc2-c2nn[nH]n2)cc1)[C@@H](C(=O)O)C(C)C,.,.,.,.,.,-4%
COC1=CC(=O)C(C2CC(=O)c3c(O)cc(O)cc3O2)=CC1=O (configuration not stated),-4%,.,-4,50µM*,.,.
COc1ccc2c(c1)CCc1c-2nc2ccccc2c1N1CCOCC1,-1%,0%,3,50µM*,.,?
O=C(O)c1ccc(CSc2nnc(-c3cccc(S(=O)(=O)NC4CCCC4)c3)n2-c2ccc(F)cc2)cc1,.,.,.,.,.,61%
O=C1C(O)=C(O)C(=O)C(O)=C1O,.,.,-1,.,.,10µM*
CCOC(=O)C1=C(C)N=c2s/c(=C/c3cccc([N+](=O)[O-])c3O)c(=O)n2C1c1ccc(OC)cc1OC (configuration not stated),?,-3%,-17,-35%,.,24µM*
COC(=O)c1cc(S(N)(=O)=O)ccc1OC,.,.,3,.,.,.
COc1ccc(N/C=C2\CCc3ccccc3C2=O)cc1,?,-20%,-66*,-19%,1%,2%
CCCOc1ccc(Cc2nn3c(=O)/c(=C/c4ccco4)sc3nc2=O)cc1,-27%,7%,?,?,.,?
Cn1c2ccccc2c2cc(/C=N/NC(=O)c3cc(O)ccc3O)ccc21,-14%,-15%,-23,56µM*,-12%,-44%
Cc1n[nH]c(=S)n(NC(=O)/C=C/C(=O)Nn2c(=S)[nH]nc(C)c2=O)c1=O,?,-20%,-4,45µM*,?,7.9µM*
COc1ccc2nc(N/C(N)=N/C(=S)Nc3c(C)cccc3C)nc(C)c2c1,-16%,-4%,-4,32µM*,8%,-5%
